Source: PubChem BioAssay AID686978 (National Center for Advancing Translational Sciences (NCATS), 2013)
The whole screen tested about 420,000 compounds, of which about 64,000 (15%) were called active. Another 27% or so got no clear call; they are omitted. Calls come from the whole dose curve; as a rule, active = well fitted inhibition curve with a large enough effect; inconclusive = small, poorly fitted or top-dose-only effect; inactive = flat fitted curve, though single readings scatter. A selection follows. Where a call stands in place of a potency, no number is given.

Assay: qHTS for Inhibitors of human tyrosyl-DNA phosphodiesterase 1 (TDP1): qHTS in cells in absence of CPT; note: nearly all actives have a fitted effect of over 55% in size
Details: DT40 Tdp1-/- hTDP1 cells, no CPT, ATP luminescence, 48 h; activity change, negative = growth inhibition: at 46.2 µM (top of the series)
From the text: Human tyrosyl-DNA phosphodiesterase 1 (TDP1) is a novel repair gene, and we propose to use it as a new target for anticancer drug development. TDP1 is not an essential protein, but under treatment with topoisomerase I poison (camptothecin: CPT), TDP1 works as a critical factor for cell survival. To directly identify novel TDP1 inhibitors active in a cellular environment, we have knocked-out the Tdp1 gene in chicken DT40 cells (Tdp1-/-) and generated a complemented counterpart cells that contains a stable transfection of the human TDP1 gene (Tdp1-/-;hTDP1 cells). For the primary screen, Tdp1-/-;hTDP1 cells will be exposed to small molecules in the presence or absence of CPT, and their growth kinetics will be evaluated after 48 hours by measuring ATP activity. […] The hit compounds will then be evaluated in the presence or absence of CPT using Tdp1-/- cells. […] In tertiary assays, biochemical gel-based assays will be used to assess whether the hit compounds specifically target TDP1.
To this end, we have screened this cell line against the MLSMR in two primary screens. In one screen we add CPT and in the other we screen in the absence of CPT; this AID represents the screen where CPT was absent.
NIH Chemical Genomics Center [NCGC]
NIH Molecular Libraries Probe Centers Network [MLPCN]
Assay Submitter (PI): Yves Pommier, NCI
DT40-hTDP1 cells without 20 nM Camptothecin (add 20 microL of DMSO in 1 L of cell culture medium) were dispensed at 400 cells/5microL/well in tissue culture treated 1536-well white wall/solid bottom assay plates (Greiner Bio-One North America, NC, U.S.A.) using a Multidrop Combi 8 channel dispenser (Thermo Fisher, Waltham, MA, USA). 23 nL compounds and controls were transferred using the pin tool (Kalypsys, San Diego, CA, USA) to the assay plates. The assay plates were then incubated at 37 masculineC for a minimum 48 hr. Three microL of Cell Titer Glo solution was added to the plates and incubated at RT in dark for 30 min. Luminescence was read using ViewLux (Perkin Elmer) with 1 sec exposure slow speed, high gain and 2x binning.
Potency is the fitted concentration of half-maximal effect.

Row | Compound | Potency
1 | CCc1cccc(NC(=O)C2CCCN(S(=O)(=O)c3ccc4[nH]c(=O)ccc4c3)C2)c1 (configuration not stated) | inactive
2 | CCCCN1C(=S)NC[C@@H]1C(C)CC (some centres not stated) | inactive
3 | COC(=O)C1=C(C(=O)OC)[C@@H]2N(C)c3ccccc3[C@@]23C[C@@H](C(=O)OC)N(C(C)=O)C3=N1 | inactive
4 | Cc1ccc(-c2cc(C(=O)N/N=C/C=C/c3ccccc3)n[nH]2)o1 | inactive
5 | CC(C)NC(=O)C(c1ccc(F)cc1)N(C(=O)CCC(=O)Nc1ccccn1)c1ccccc1F (configuration not stated) | inactive
6 | O=S(=O)(NCCc1ccncc1)c1ccccc1 | inactive
7 | Cc1cc(OCC(=O)NC2CCN(C)CC2)ccc1[N+](=O)[O-] | inactive
8 | COc1ccc(NC(=O)CCCOc2ccc(C(C)=O)cc2)cc1S(=O)(=O)N1CCCCC1 | 25.9 µM (active)
9 | Cc1ccc(C)c2[nH]c(=O)c(CCNC(=O)CC(C)C)cc12 | inactive
10 | Nc1nc(SCC(=O)Nc2cc(C(F)(F)F)ccc2Cl)[nH]c(=O)c1NC(=O)c1ccco1 | inactive
11 | CN1CCC(N(C)S(=O)(=O)c2ccc(NC(=O)c3cccc(C#N)c3)cc2)CC1 | inactive
12 | CC(C)Cn1c(CCC(=O)O)ccc1-c1cccs1 | inactive
13 | CC(=O)c1ccc(NC(=O)C(C)OC(=O)c2ccc(NS(=O)(=O)c3ccc4[nH]c(=O)[nH]c4c3)cc2)cc1 (configuration not stated) | inactive
14 | Cc1ccc(N=Nc2c(C)[nH]n(-c3ccccc3)c2=O)cc1 | inactive
15 | CC(=O)N1N=C(c2ccccc2)OC1c1cccnc1 (configuration not stated) | inactive
16 | COC(=O)C1=NNC2(c3ccc(C)cc3)C(=O)N(c3cccc(C)c3C)C(=O)C12 (configuration not stated) | inactive
17 | COc1cc(-c2nnc(NC(=O)CS(=O)(=O)c3ccc(Cl)cc3)o2)cc(OC)c1OC | inactive
18 | Cc1cccc(OCCSc2nc3ccccc3n2CC(=O)N2CCCCC2)c1C | 23.1 µM (active)
19 | O=C(NC1=CC(=O)c2ccccc2C1=O)c1ccccc1 | 1.16 µM (active)
20 | COc1ccc(NC(=O)Cn2c(=O)cc(C)c3c(C)nn(-c4cccc(Cl)c4C)c32)cc1OC | inactive
21 | Cc1nc(C)c(-c2csc(NCCc3ccccc3)n2)s1 | 13 µM (active)
22 | CCOC(=O)N1CCN(C(=O)c2ccccc2N(Cc2ccccc2)S(=O)(=O)c2ccc(OC)cc2)CC1 | 3.26 µM (active)
23 | COCCCNC(=O)Cn1c(=O)n(Cc2ccccc2Cl)c(=O)c2cc(OC)c(OC)cc21 | inactive

Row | Compound | Potency
24 | Cc1ccc(CN2C(=O)SC(Nc3ccccc3)C2=O)cc1 (configuration not stated) | inactive
25 | COc1ccc(OCC(=O)N2CCN(C(=O)COc3ccccc3)CC2)cc1 | inactive
26 | Cc1ccc(SCCC(=O)NCc2ccccn2)cc1 | inactive
27 | Cc1ccc(C)c(Cn2c(CCCNC(=O)C3CCCCC3)nc3ccccc32)c1 | 16.4 µM (active)
28 | Cc1ccc(C)c(N2CCN(S(=O)(=O)c3c(C)[nH]c(C)c3C(=O)N3CCCC3)CC2)c1 | 23.1 µM (active)
29 | Cc1ccc(S(=O)(=O)N(C)C2(C)CCS(=O)(=O)C2)cc1 (configuration not stated) | inactive
30 | CC1CCCC(NC(=O)COC(=O)c2ccccc2C(=O)N(C)C2CCCCC2)C1C (configuration not stated) | 14.6 µM (active)
31 | OCCn1c(-c2ccccc2)csc1=Nc1ccccc1 | 16.4 µM (active)
32 | Cn1c(CNC(=O)C(C)(C)C)nc2ccccc21 | inactive
33 | Cc1ccc(Cn2c(C)c(C(=O)NCc3ccccc3C(F)(F)F)sc2=O)cc1 | inactive
34 | Cc1ccc(S(=O)(=O)NCCC(c2ccccc2)c2ccccc2)cc1C(=O)O | inactive
35 | O=C(COC(=O)Cc1ccccc1F)NNC(=O)c1ccc(Cl)cc1 | inactive
36 | C[C@H](CO)N1C[C@H](C)[C@@H](CN(C)S(=O)(=O)c2ccc(Oc3ccccc3)cc2)OCc2cn(nn2)CCCC1=O | inactive
37 | Cc1noc(C)c1CCC(=O)O | inactive
38 | C=CCOc1cccc(CNCc2cccnc2)c1 | inactive
39 | CCC(C)[C@H]1COCCS(=O)(=O)N1Cc1ccc(C)cc1 (some centres not stated) | inactive
40 | CCn1c(=O)cc(OCC(=O)NCCCN2CCN(c3cccc(Cl)c3)CC2)c2ccccc21 | 20.6 µM (active)
41 | CCC(=O)NC(=S)Nc1ccc(NC(=O)c2ccco2)c(Cl)c1 | inactive
42 | Cc1cccc(-c2c(NC(=O)c3ccco3)oc3ccc(Cl)cc3c2=O)c1 | 25.9 µM (active)
43 | NC(=O)c1ccccc1N=Cc1ccc2ccccc2c1 | 16.4 µM (active)
44 | O=C(c1c(F)cccc1Cl)N1CCN(c2ccccn2)CC1 | inactive
45 | Cc1noc(C)c1COC(=O)COc1ccc(-c2ccccc2)cc1 | inactive
46 | C=CCNc1scc(-c2ccccc2)[n+]1CC=C | inactive

Row | Compound | Potency
47 | CCNc1nc(-c2cc3ccccc3o2)cs1 | inactive
48 | CC(C)C(=O)Nc1oc(-c2ccccc2)cc1C#N | inactive
49 | CN(C)CCOc1ccc(Cl)cc1C(C)(C)C | inactive
50 | COc1ccc(CCNC(=O)CN2C(=O)CCSc3ccccc32)c(OC)c1 | inactive
51 | CC(C)(CNC(=O)c1ccc(Cl)c(S(=O)(=O)N2CCc3ccccc3C2)c1)N1CCOCC1 | 23.1 µM (active)
52 | COc1ccc(-c2nnc(NC(=O)CS(=O)(=O)c3ccc(Cl)cc3)o2)c(OC)c1 | inactive
53 | COc1cc(OC)c2c(c1Cl)OC1(C2=O)C(O)=CC(=O)CC1C (configuration not stated) | inactive
54 | CC(=O)c1sc(N)nc1C | inactive
55 | COC(=O)c1ccc(CSc2ccc(S(=O)(=O)N3CCCCC3)cn2)cc1 | inactive
56 | CCOC(=O)c1c(N)nn(C(=O)c2ccccc2)c1-c1ccccc1 | inactive
57 | N#Cc1ccccc1NC(=O)c1cccc(COc2ccc(Cl)cc2Cl)c1 | inactive
58 | Cc1ccc(C(=O)O)cc1N1C(=O)CCCC1=O | inactive
59 | O=C1NC[C@H](CCCCN2CCN(CCc3ccccc3)C(=O)C2=O)N(CC2CCCCC2)C1=O | inactive
60 | Cc1ccc(OCC(=O)Nc2ccccc2C(=O)NC2CC2)cc1C | inactive
61 | Nc1ncc(S(=O)(=O)Nc2ccc(OC(F)(F)F)cc2)cn1 | inactive
62 | Cc1nc(C(F)(F)F)ccc1C(=O)N1CCC1(C)C(=O)NS(=O)(=O)c1ccc(F)cc1F (configuration not stated) | inactive
63 | CC(Sc1nnc(Cc2ccc([N+](=O)[O-])cc2)o1)C(N)=O (configuration not stated) | inactive
64 | COc1cccc(/C=N\Nc2nncc(-c3ccccc3)n2)c1 | inactive
65 | CC(=O)Oc1ccc2c(=O)oc(-c3ccc([N+](=O)[O-])cc3)nc2c1 | inactive
66 | COc1ccc(NC(=O)c2ccc(OC)cc2)cc1 | inactive
67 | COc1ccccc1-c1cc(C(=O)NCCCn2ccnc2)no1 | inactive
